For some of these results: Potency and affinity values are given separately.
What was measured:
Set-up in all cases: scale not given: direction of the effect not stated beside the values
[1] = biological target: Protein translocase subunit SecA (Escherichia coli (strain K12)) (UniProt P10408); test: Assay to Identify E. coli SecA ATPase Inhibitors; assay type: functional; settings: 30 µM
[2] = biological target: T1, Ubiquitin-activating enzyme e1, putative (Leishmania donovani (strain BPK282A1)) (UniProt E9BSI1); test: Leishmania donovani Ubiquitin Activating Enzyme (LdE1); assay type: functional; settings: 30 µM
T1 sequence (whole entry): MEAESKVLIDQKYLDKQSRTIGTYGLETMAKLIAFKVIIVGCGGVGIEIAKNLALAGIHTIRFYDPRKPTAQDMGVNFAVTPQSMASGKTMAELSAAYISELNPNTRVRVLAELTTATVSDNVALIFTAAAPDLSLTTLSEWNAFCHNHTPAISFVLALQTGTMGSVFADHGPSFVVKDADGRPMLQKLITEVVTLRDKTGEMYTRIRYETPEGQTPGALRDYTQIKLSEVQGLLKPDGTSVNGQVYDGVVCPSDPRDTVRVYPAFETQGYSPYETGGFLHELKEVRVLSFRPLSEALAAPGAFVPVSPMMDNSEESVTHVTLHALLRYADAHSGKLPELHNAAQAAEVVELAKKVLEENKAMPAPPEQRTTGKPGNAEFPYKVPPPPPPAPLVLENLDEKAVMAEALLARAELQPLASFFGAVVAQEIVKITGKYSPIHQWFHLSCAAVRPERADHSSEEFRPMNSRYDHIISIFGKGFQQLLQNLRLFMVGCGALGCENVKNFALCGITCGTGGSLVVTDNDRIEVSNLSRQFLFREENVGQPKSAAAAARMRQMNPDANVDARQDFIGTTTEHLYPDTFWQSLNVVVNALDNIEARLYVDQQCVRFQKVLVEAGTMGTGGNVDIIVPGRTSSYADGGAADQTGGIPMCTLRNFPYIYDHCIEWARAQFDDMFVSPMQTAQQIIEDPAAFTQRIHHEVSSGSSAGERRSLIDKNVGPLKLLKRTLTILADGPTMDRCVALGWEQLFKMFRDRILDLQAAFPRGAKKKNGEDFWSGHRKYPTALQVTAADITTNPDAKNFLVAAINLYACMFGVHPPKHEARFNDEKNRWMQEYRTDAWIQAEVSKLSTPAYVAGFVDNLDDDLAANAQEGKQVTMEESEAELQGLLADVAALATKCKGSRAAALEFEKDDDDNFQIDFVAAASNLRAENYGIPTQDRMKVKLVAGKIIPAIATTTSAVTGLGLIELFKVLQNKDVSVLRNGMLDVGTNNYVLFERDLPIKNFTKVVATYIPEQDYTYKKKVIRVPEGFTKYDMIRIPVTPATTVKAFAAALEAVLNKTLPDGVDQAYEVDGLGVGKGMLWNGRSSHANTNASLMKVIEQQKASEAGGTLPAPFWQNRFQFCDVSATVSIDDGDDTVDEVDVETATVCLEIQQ

[3] = biological target: AMP-activated protein kinase, AMPK (Homo sapiens) (UniProt P54646+O43741+P54619+Q9UGJ0+Q9Y478+Q13131+Q9UGI9); test: AMP-dependent Kinase enzyme assay. An in vitro enzyme assay that detects ADP turnover that is directly proportional to AMPK activity. This uses naive AMPK that is activated during the assay with MK-8722; assay type: functional; settings: 30 µM
[4] = biological target: Sialic acid-binding Ig-like lectin 9 (Homo sapiens) (UniProt Q9Y336); test: Hs-Siglec9 ALPHAscreen SOP 20170721; settings: 10 µM
[5] = system: Trypanosoma cruzi; test: Trypanosoma cruzi phosphomannomutase and mannose-1-phosphate guanylyltransferase assay; assay type: functional; settings: 10 µM
[6] = biological target: T2, Arginase-2, mitochondrial (Homo sapiens) (UniProt P78540); test: in vitro enzyme assay to detect the production of urea directly proportional to the activity of Arginase II; assay type: functional; settings: 33.3 µM; note: in the data most compounds retested in dose-response had high values
T2 sequence (whole entry): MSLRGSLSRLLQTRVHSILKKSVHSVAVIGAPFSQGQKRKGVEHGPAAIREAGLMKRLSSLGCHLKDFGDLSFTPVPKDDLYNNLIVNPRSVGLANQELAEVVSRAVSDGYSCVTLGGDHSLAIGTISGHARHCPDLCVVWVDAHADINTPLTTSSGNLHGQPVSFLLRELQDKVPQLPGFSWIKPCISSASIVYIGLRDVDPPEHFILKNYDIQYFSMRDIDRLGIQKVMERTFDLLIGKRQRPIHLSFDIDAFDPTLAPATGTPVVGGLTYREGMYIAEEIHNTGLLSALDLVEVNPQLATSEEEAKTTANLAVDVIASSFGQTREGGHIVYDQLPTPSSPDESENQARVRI

[7] = biological target: T3, Proteasome subunit beta (Trypanosoma cruzi) (UniProt O96673); test: Trypanosoma cruzi proteasome chymotrypsin-like activity (TcProtChymo) assay.; note: in the data most compounds retested in dose-response had high values; assay type: functional; settings: 9.37 µM
T3 sequence (whole entry): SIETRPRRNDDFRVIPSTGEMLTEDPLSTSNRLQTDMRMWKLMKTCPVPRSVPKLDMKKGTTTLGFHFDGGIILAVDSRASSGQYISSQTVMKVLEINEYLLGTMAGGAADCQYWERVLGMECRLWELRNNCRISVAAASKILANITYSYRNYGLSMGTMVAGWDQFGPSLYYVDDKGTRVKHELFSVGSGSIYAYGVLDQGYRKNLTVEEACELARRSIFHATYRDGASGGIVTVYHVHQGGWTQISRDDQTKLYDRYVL

[8] = species: Homo sapiens; test: To identify inhibition of the IFN signalling (Jak-Stat) pathway via expression of an eGFP reporter gene under the control of an IFN-stimulated response element (ISRE) containing MxA promoter.; assay type: functional; settings: 30 µM
[9] = biological target: T4, Tyrosyl-tRNA synthetase, putative (Trypanosoma cruzi (strain CL Brener)) (UniProt Q4DSP6); test: Trypanosoma cruzi tyrosyl tRNA synthetase (TcYRS) _High Tyrosine SOP; assay type: functional; settings: 30 µM; note: in the data most compounds retested in dose-response had high values
T4 sequence (whole entry): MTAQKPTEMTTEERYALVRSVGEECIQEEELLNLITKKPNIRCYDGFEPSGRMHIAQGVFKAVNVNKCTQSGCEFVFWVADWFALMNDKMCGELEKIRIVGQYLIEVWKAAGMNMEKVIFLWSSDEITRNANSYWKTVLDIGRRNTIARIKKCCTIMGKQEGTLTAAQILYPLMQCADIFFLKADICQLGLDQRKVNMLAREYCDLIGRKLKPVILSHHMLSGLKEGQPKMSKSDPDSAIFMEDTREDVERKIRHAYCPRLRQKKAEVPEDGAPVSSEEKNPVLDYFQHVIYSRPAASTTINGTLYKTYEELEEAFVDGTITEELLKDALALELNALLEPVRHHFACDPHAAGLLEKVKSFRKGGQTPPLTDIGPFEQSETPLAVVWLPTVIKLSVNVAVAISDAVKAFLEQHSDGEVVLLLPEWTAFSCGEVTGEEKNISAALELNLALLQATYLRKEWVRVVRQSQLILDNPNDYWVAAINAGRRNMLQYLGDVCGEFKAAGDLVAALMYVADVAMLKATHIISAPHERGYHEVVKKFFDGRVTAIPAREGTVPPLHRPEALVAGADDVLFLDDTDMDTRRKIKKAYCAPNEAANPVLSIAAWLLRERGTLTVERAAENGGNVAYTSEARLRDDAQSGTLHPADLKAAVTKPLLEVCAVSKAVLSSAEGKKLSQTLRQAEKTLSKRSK

[10] = biological target: T4, Tyrosyl-tRNA synthetase, putative (Trypanosoma cruzi (strain CL Brener)); test: Trypanosoma cruzi tyrosyl tRNA synthetase (TcYRS) SOP; assay type: functional; settings: 30 µM
[11] = biological target: Chromo domain-containing protein 1 (Saccharomyces cerevisiae (strain ATCC 204508 / S288c) (Baker's yeast)) (UniProt P32657); test: ScCHD-1 Enzyme Inhibition Assay; assay type: functional; settings: 30 µM; note: in the data most compounds retested in dose-response had high values
Chromo domain-containing protein 1 (Saccharomyces cerevisiae (strain ATCC 204508 / S288c) (Baker's yeast)), sequence (P32657 whole entry, the tested form may be a part): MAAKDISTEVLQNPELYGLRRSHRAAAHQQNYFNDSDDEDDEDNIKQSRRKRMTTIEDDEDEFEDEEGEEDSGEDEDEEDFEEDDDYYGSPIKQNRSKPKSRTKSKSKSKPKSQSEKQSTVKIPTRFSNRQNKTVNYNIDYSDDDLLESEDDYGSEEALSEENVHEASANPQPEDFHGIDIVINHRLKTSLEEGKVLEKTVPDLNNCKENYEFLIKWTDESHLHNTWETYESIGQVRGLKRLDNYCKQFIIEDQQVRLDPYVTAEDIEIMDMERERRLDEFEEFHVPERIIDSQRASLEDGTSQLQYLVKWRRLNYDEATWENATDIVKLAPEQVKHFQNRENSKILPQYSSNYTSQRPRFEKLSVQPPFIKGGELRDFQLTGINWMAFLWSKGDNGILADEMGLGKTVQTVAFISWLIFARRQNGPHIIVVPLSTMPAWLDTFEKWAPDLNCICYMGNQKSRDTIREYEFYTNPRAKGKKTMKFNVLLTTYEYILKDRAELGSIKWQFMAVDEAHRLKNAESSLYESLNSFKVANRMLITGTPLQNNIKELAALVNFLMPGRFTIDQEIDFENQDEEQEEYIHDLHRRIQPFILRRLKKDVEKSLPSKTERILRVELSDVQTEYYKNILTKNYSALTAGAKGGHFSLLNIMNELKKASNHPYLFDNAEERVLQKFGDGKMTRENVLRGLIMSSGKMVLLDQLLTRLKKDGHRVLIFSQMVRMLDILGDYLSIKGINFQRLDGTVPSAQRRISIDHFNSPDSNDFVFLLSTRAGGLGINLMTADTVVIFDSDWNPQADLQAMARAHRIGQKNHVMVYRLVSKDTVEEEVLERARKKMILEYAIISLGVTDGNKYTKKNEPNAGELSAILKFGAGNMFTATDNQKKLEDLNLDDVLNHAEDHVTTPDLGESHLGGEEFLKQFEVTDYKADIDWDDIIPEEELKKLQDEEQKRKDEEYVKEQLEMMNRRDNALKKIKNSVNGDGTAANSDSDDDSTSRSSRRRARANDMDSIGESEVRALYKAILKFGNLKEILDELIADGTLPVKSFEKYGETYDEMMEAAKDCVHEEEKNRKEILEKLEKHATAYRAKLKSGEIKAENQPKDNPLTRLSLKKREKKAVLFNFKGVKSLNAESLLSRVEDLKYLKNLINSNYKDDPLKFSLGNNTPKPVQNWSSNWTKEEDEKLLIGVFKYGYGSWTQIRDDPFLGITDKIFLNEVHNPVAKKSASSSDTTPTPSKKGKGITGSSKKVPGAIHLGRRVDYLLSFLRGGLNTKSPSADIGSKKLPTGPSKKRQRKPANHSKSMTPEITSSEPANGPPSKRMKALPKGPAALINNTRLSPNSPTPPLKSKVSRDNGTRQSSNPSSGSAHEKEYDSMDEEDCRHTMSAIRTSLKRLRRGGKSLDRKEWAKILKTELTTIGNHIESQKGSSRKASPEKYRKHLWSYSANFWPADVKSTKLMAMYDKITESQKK

Sialic acid-binding Ig-like lectin 9 (Homo sapiens), sequence (Q9Y336 whole entry): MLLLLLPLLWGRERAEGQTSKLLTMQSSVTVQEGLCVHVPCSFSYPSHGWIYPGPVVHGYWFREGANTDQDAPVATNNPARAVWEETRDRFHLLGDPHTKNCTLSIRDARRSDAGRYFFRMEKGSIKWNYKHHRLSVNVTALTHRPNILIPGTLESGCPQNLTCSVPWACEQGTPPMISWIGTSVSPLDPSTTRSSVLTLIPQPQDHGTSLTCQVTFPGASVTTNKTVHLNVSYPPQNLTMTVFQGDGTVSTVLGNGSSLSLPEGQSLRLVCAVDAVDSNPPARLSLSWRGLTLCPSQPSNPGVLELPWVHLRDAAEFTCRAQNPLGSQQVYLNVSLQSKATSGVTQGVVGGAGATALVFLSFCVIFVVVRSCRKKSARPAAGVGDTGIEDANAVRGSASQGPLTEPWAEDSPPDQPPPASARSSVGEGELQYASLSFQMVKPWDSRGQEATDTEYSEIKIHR
Protein translocase subunit SecA (Escherichia coli (strain K12)), sequence (P10408 whole entry): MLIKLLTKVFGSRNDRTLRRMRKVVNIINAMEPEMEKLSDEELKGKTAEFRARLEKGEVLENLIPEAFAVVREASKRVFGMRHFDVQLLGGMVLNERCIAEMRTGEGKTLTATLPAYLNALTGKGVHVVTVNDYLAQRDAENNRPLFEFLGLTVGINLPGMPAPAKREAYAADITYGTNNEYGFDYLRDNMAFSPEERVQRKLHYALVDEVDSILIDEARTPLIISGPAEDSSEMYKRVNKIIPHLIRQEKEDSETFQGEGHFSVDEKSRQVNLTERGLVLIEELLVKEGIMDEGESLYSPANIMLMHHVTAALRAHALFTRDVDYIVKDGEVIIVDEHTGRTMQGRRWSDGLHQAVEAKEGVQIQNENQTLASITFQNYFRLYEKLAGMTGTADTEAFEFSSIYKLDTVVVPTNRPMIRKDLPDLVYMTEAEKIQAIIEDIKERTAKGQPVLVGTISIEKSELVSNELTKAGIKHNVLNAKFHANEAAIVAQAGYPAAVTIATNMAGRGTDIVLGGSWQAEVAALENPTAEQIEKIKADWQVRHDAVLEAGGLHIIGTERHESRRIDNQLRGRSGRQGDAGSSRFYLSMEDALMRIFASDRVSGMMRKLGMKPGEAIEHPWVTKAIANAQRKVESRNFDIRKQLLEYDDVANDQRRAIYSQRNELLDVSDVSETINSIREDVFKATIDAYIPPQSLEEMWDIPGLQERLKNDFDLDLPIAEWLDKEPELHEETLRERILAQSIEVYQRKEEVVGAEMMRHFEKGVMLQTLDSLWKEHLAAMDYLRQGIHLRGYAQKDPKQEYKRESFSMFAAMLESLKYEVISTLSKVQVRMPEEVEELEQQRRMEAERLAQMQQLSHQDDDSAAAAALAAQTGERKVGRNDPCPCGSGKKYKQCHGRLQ

SMILES | Percent Effect [1] [%] | Percent Effect [2] [%] | Percent Effect [3] [%] | Percent Effect [4] [%] | Percent Effect [5] [%] | Percent Effect [6] [%] | Percent Effect [7] [%] | Percent Effect [8] [%] | Percent Effect [9] [%] | Percent Effect [10] [%] | Percent Effect [11] [%]
CC(C)N(C)Cc1nnc2n1CCN(Cc1ccncc1)CC2 | -1.23 | 8 | 2.82 | -4.03 | -3.67 | -54.7 | 2.73 | 1.94 | -2.08 | 5 | -6.5
CCc1nnc(CNCC2CCCN2c2cccnn2)o1 (stereo not given) | -2.1 | 0 | 0.161 | 4.6 | 2.78 | -2.4 | 5.57 | 3.42 | 8.33 | 11.1 | -4.05
CCNC(=O)N1CCCCC1CCNS(C)(=O)=O (stereo not given) | -1.55 | 5.41 | -3.93 | 3.76 | 8.3 | -3.33 | 13.3 | 6.93 | 7.94 | 9.76 | -1.52
Cc1ccccc1C(=O)N1CCOC2(CNCCOC2)C1 (stereo not given) | -0.256 | 2.7 | -1.58 | 2.44 | -2.51 | -1.43 | 17.8 | 11.5 | 1.59 | 9.76 | -3.15
O=C(CNC(=O)N1CCc2c([nH]c3ccc(Cl)cc23)C1)N1CCOCC1 | -8.87 | -4 | 11.7 | -3.55 | -2.55 | -20.2 | 10.5 | 7.25 | -3.17 | -5.13 | -12.6
c1cnc(NCc2noc3c2CN(C2CCOCC2)CC3)nc1 | -4.67 | 18.7 | -2.09 | -2.32 | 3.86 | -46.8 | 15.7 | -2.62 | 7.29 | 22.5 | -7.21
COc1cc(CNC2CCCc3c2cnn3C)cc(OC)c1 (stereo not given) | -5.5 | 8.11 | 139 | 9.27 | 1.6 | -3.61 | -1.44 | 2.92 | 5.42 | 3.7 | -10
CCn1c(CN(C)C)nnc1C1CCN(Cc2cccc(OC)c2)CC1 | 2.78 | 10.4 | -4.93 | 7.22 | -3.64 | -12.4 | 16 | 10.6 | 4.3 | 11.1 | 0.325
Cc1nc(C)n(C2CCCN(C(=O)CCCOc3ccccc3)C2)n1 (stereo not given) | -1.32 | 0 | 6.84 | 4.93 | 1.5 | -2.85 | -1.18 | -22.8 | 2.91 | 9.76 | -5.8
CN1CCN(Cc2ccccc2CNC(=O)c2ccc(Br)cc2F)CC1 | -2.05 | 5.41 | -1.3 | 7.25 | -1.86 | 3.72 | 3.35 | 9.27 | 5.38 | 11.1 | -4.37
Cn1c(CN2CCN(CC3CC3)CC2)nnc1C1CCC1 | -8.27 | 0 | -14 | 5.49 | -0.392 | -1.36 | 4.44 | -5.43 | -2.15 | 0 | -2.31
CC1CN(C)CCN1C(=O)c1ccn(-c2cccc(Cl)c2)n1 (stereo not given) | -4.4 | 5.2 | 3.41 | 8.46 | 3 | -4.98 | -5.91 | -0.574 | 2.91 | 9.76 | -7.43
Cc1noc(C)c1CCC(=O)N1CCN(CCn2cccn2)CC1 | -5.39 | 21.9 | -6.91 | 19.6 | 7.64 | 8.18 | 8.52 | 3.96 | 3.23 | 17.5 | -5.67
O=C(CC1CCCC1)N1CCCC1c1nc(O)cc(-c2ccccn2)n1 (stereo not given) | -6.13 | 20.3 | 1.3 | 16.7 | -0.395 | -4.41 | 13.9 | 1.89 | 6.45 | 19.5 | -15.4
Cc1ncnc2c1CCN(c1cc(C(F)(F)F)ncn1)CC2 | -2.66 | 13.3 | -0.456 | -3.31 | -3.09 | -58.2 | 13.7 | 4.55 | 0 | 2.5 | -7.43
Cc1cc(C)n(C2CCCN(C(=O)c3cccc4[nH]ncc34)C2)n1 (stereo not given) | -5.51 | -13.5 | 6.86 | -7.42 | -4.49 | -1.67 | 7.69 | -0.356 | 6.93 | 3.66 | 2.88
CCCc1n[nH]c(C2CN(CCCOc3ccccc3)CCO2)n1 (stereo not given) | -5.86 | 1.27 | 7.41 | 1.64 | -1.74 | 1.5 | -1.03 | 2.3 | 4.17 | 7.59 | 13.9
O=C(c1ccccn1)N1CCc2c(nc(N3CCCC3)[nH]c2=O)C1 | -7.12 | 12.2 | 0.895 | 26.1 | 0.198 | -3.48 | 7.64 | 10.1 | 3.23 | 11.7 | -17.3
O=C(NC1CCS(=O)(=O)C1)c1sccc1-c1ccc(F)cc1 (stereo not given) | -6.43 | 5.41 | 2.1 | -6.95 | -4.4 | -0.248 | 8.15 | -15.8 | 0 | 6.17 | 11.7
Cc1cccc(-c2[nH]ncc2CNCC2CCN(CC(C)O)CC2)c1 (stereo not given) | -3.75 | 8.11 | -18.5 | 11.6 | 1.42 | 0.401 | 3.96 | 3.31 | 5.42 | 18.5 | -8.81

— ChEMBL document CHEMBL3988442, “University of Dundee, Small-Polar-MMV Screening Library” (2021)
